# Reference: PubChem BioAssay (NCATS)
# Records with an inconclusive call do not appear. A call without a number means that no potency is given here. A number with no mark means an inactive call. Calls of active or inactive are those of the source. The call rests on the fitted dose curve; in most records, active means well fitted inhibition curve with a large enough effect; inconclusive means small, poorly fitted or top-dose-only effect; inactive means flat fitted curve, though single readings scatter.
# System: NIH3T3
# Assay: qHTS assay to identify novel small-molecules to repurpose for Merkel cell carcinoma treatment (AID 1296009); further: nearly all actives have a fitted effect of over 60% in size
# Details: MCC and control cell lines, CellTiter-Glo viability, 72 h; at 44.8 µM (top of the series) unless noted
# Method in brief: (§1)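 Viability readout: ATP luminescence (CellTiter-Glo) after 72 hr drug exposure at 37 degree celsius. Dose-response format was 8 points for NPC and 11 points for MIPE; data normalized to in-plate controls.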
row,SMILES,outcome
1,Nc1nc2ccccc2n1Cc1ccc(F)cc1,inactive
2,CCOC(=O)c1cc(=O)c2c(OCC(COc3cccc4oc(C(=O)OCC)cc(=O)c34)OC(=O)[C@@H](N)CCCCN)cccc2o1,inactive
3,N#CSCC(=O)O,inactive

# System: UISO
# Assay: as above
# Details: MCC and control cell lines, CellTiter-Glo viability, 72 h; series mostly up to 46 µM
# Method in brief: as §1
SMILES,Potency,"activity change, negative = cytotoxicity"
C[C@@H](C1=C(CCN(C)C)Cc2ccccc21)c1ccccn1,inactive,
O=C1OC2(c3ccccc31)c1cc(I)c(O)c(I)c1Oc1c2cc(I)c(O)c1I,inactive,
CCOCCn1c(C2CCN(CCc3ccc(C(C)(C)C(=O)O)cc3)CC2)nc2ccccc21,inactive,
O=C(Oc1ccccc1)c1cccc(C(=O)Oc2ccccc2)c1,inactive,
CCc1cc2cc(OC)c(OC)cc2c(Cc2ccccc2)n1,inactive,
CCOc1ncc(F)c(=O)[nH]1,inactive,
COCCOCC(OC)OC,inactive,
O=C(O)c1ccc(OCCN2CCCCC2)cc1,inactive,
Oc1ccccc1,inactive,
O=C(OCCN1CCOCC1)c1cccnc1Nc1cccc(C(F)(F)F)c1,inactive,
COc1ccc2cc(C=O)ccc2c1,inactive,
COc1ccc2c(c1)c(CC(=O)OC/C=C(\C)CC/C=C(\C)CCC=C(C)C)c(C)n2C(=O)c1ccc(Cl)cc1,inactive,
O=C(O)[C@@H](O)[C@H](O)[C@H](O)[C@@H](O)C(=O)O,inactive,
CNC(=O)c1c(I)c(NC(C)=O)c(I)c(C(=O)O)c1I,inactive,
NCC[C@H](O)C(=O)N[C@@H]1C[C@H](N)[C@@H](O[C@H]2O[C@H](CN)[C@@H](O)[C@H](O)[C@@H]2O)[C@H](O)[C@@H]1O[C@H]1O[C@H](CO)[C@@H](O)[C@H](N)[C@@H]1O,,23.5% [at 0.597 µM]
